Measured values: publication PMC6919601, “Identification of Plasmodium dipeptidyl aminopeptidase allosteric inhibitors by high throughput screening” (PLoS ONE, 2019)
Among all 110,000 compounds or so, about 230 (0.21%) showed an effect of 50% or more. The full list was thinned out, with strong results kept by preference.

What follows are molecules tested against DPAP1 (Plasmodium falciparum, UniProt Q8IIJ9) (assay: primary screen, percent inhibition; read by cleavage of a fluorogenic dipeptide substrate; higher = more effect of the substance).
Chain of DPAP1 (Q8IIJ9 whole entry, looked up): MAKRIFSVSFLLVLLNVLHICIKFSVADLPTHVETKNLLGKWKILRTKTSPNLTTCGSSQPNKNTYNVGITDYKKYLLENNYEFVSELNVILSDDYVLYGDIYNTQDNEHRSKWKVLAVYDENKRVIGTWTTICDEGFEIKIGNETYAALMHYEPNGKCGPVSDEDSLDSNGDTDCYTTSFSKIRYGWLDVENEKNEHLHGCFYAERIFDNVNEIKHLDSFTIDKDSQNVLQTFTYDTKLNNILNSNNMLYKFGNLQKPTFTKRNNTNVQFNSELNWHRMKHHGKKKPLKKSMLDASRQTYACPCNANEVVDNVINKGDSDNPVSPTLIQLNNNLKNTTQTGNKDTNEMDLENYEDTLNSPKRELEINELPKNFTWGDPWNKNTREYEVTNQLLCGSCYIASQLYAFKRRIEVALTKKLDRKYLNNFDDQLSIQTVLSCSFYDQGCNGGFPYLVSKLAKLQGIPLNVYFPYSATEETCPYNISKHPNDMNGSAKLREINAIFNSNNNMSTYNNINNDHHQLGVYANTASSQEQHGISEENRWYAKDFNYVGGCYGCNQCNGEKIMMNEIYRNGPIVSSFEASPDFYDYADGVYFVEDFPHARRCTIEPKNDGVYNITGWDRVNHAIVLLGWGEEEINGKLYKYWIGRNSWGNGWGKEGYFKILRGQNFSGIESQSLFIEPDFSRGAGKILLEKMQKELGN
Set-up: species or system P. falciparum D10 trophozoite lysates; single well
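Note: 30 min substrate incubation versus DMSO and 10 µM JCP410 controls.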

**Q.** For `CCCCNC(=O)C(CC)n1nc(C)c2sc3ccccc3c2c1=O` (stereo not shown), which “% Inhibition @ 10 uM” value is on record?
**A.** The value was -2.61%.

**Q.** `CCOc1cc(/C=C2/NC(=O)N(CC(=O)Nc3cccc(C)c3)C2=O)cc(Cl)c1O` was tested. Which “% Inhibition @ 10 uM” value did it give?
**A.** Its value is 2.44%.

**Q.** With `c1ccc2nc3c(nc2c1)[nH]c1ccccc13` as the molecule, how does the “% Inhibition @ 10 uM” value read?
**A.** Its value is -1.8%.

**Q.** With `COc1ccc(C(=O)CC(=O)c2ccc(OC)c(OC)c2)c(O)c1` as the molecule, how does the “% Inhibition @ 10 uM” value read?
**A.** The value was 4.74%.

**Q.** For `CC(Sc1nc(-c2ccccc2)c(-c2ccccc2)[nH]1)C(=O)O` (stereo not shown), which “% Inhibition @ 10 uM” value is on record?
**A.** The value was -3.04%.

**Q.** Which “% Inhibition @ 10 uM” value does the source give for `O=c1c2c3c(sc2[nH]c(=S)n1C1CCCCC1)CCCC3` here?
**A.** Its value is 9.26%.

**Q.** How did the “% Inhibition @ 10 uM” value turn out when `CCOC(=O)c1c(C)nc(S)c(C#N)c1-c1ccc(OC)cc1` was run?
**A.** The value was 52.9%.

**Q.** With `CCOc1ccc(/C=C2/C=C(c3ccc(C)cc3)OC2=O)cc1OC` as the molecule, how does the “% Inhibition @ 10 uM” value read?
**A.** Its value is 1.84%.

**Q.** How did the “% Inhibition @ 10 uM” value turn out when `COc1cccc(C2CC(=O)N3CN(Cc4ccco4)CSC3=C2C#N)c1OC` (stereo not shown) was run?
**A.** The value was 18.7%.

**Q.** Which “% Inhibition @ 10 uM” value does the source give for `N#Cc1c2c(c(S)sc1=N)CCCC2` here?
**A.** Its value is 59.6%.

**Q.** Which “% Inhibition @ 10 uM” value does the source give for `CCOc1ccc(-n2nc3ccc(NC(=O)c4ccc5c(c4)OCCO5)cc3n2)cc1` here?
**A.** Its value is 17.9%.

**Q.** Which “% Inhibition @ 10 uM” value does the source give for `COc1cc(C2=N/C(=C\c3ccc(C(C)(C)C)cc3)C(=O)O2)cc(OC)c1OC` here?
**A.** Its value is 84.3%.

**Q.** How did the “% Inhibition @ 10 uM” value turn out when `CC1(C)Cc2c(sc3[nH]c(=S)[nH]c(=S)c23)CO1` was run?
**A.** Its value is 15%.

**Q.** Which “% Inhibition @ 10 uM” value does the source give for `CC1(C)Cc2c(c(N3CCOCC3)nc3sc(C(=O)N4CCCCC4)c(N)c23)CO1` here?
**A.** The value was 3.93%.

**Q.** For `CC(c1ccccc1)N1CSC2=C(C#N)C(c3cccs3)CC(=O)N2C1` (stereo not shown), which “% Inhibition @ 10 uM” value is on record?
**A.** Its value is 68%.

**Q.** `Cc1ccc(C)c(-c2csc(NC(=O)CSc3ccccc3)c2C(N)=O)c1` was tested. Which “% Inhibition @ 10 uM” value did it give?
**A.** Its value is 1.02%.

**Q.** For `CC(C)(C)c1ccc(C(=O)NCc2cccc3ccccc23)cc1`, which “% Inhibition @ 10 uM” value is on record?
**A.** Its value is -3.48%.

**Q.** Which “% Inhibition @ 10 uM” value does the source give for `Cc1cc(C(=O)NCCc2ccccc2)c2c(C)nn(-c3ccccc3)c2n1` here?
**A.** Its value is -6.46%.

**Q.** How did the “% Inhibition @ 10 uM” value turn out when `C(=C\c1ccccc1)/CN1CCN(C2CCN(Cc3ccccc3)CC2)CC1` was run?
**A.** Its value is 1.88%.

**Q.** For `Cc1ccccc1CSCC(=O)NC1CCCC1`, which “% Inhibition @ 10 uM” value is on record?
**A.** Its value is 2.15%.

**Q.** Which “% Inhibition @ 10 uM” value does the source give for `CC(=O)Nc1ccc(NC(=O)c2cccc(Cl)c2Cl)cc1` here?
**A.** The value was 3.74%.

**Q.** For `O=c1ncn(-c2ccccc2F)c2ncccc12`, which “% Inhibition @ 10 uM” value is on record?
**A.** The value was -10.2%.

**Q.** With `O=C1N=C(N2CCN(Cc3ccccc3)CC2)S/C1=C\c1ccccc1` as the molecule, how does the “% Inhibition @ 10 uM” value read?
**A.** Its value is -2.82%.

**Q.** For `CNS(=O)(=O)c1cn(CC(=O)NCc2ccccn2)cc1S(=O)(=O)NC`, which “% Inhibition @ 10 uM” value is on record?
**A.** The value was -7.87%.

**Q.** How did the “% Inhibition @ 10 uM” value turn out when `CCCCN(C)C(=O)CCNC(=O)Cn1ccc2ccccc2c1=O` was run?
**A.** The value was 7.85%.

**Q.** How did the “% Inhibition @ 10 uM” value turn out when `Cc1ccc(-c2cc(NC(=O)COc3ccc(C(C)C)cc3)on2)cc1` was run?
**A.** The value was -1.47%.

**Q.** Which “% Inhibition @ 10 uM” value does the source give for `O=c1c2c3c(sc2[nH]c(=S)n1-c1ccccc1)CC1(CCCCC1)CC3` here?
**A.** Its value is 0.774%.

**Q.** `Cc1sc2[nH]c(=S)n(-c3ccccc3)c(=O)c2c1C` was tested. Which “% Inhibition @ 10 uM” value did it give?
**A.** Its value is 72.2%.

**Q.** How did the “% Inhibition @ 10 uM” value turn out when `CCOc1ccc(C2CC(=O)N3CN(CCO)CSC3=C2C#N)cc1` (stereo not shown) was run?
**A.** Its value is 61.2%.

**Q.** Which “% Inhibition @ 10 uM” value does the source give for `CCn1c(C(=O)N2CCC(C(=O)NCCOC)CC2)cc2sccc21` here?
**A.** Its value is 4.95%.

**Q.** `Cn1c(C2=CC(C)(C)NC(C)(C)C2)ccc1C1=CC(C)(C)NC(C)(C)C1` was tested. Which “% Inhibition @ 10 uM” value did it give?
**A.** The value was -5.9%.

**Q.** How did the “% Inhibition @ 10 uM” value turn out when `CCn1c2ccccc2c2nnc(N3CCC(C)CC3)nc21` was run?
**A.** Its value is -3.1%.

**Q.** For `Cc1nc2ccccc2c2oc(C(=O)NCc3ccc(F)cc3)cc12`, which “% Inhibition @ 10 uM” value is on record?
**A.** The value was 1.62%.

**Q.** Which “% Inhibition @ 10 uM” value does the source give for `CCCCN(C)C(=O)C1c2ccccc2C(=O)N(CCOC)C1c1c[nH]c2ccccc12` (stereo not shown) here?
**A.** Its value is 5.62%.

**Q.** `COc1ccc2ccccc2c1C1CC(=O)N2CN(Cc3ccccc3)CSC2=C1C#N` (stereo not shown) was tested. Which “% Inhibition @ 10 uM” value did it give?
**A.** Its value is 35.8%.

**Q.** Which “% Inhibition @ 10 uM” value does the source give for `CCc1nccn1C(=O)c1cnn2c(C(F)F)cc(-c3ccccc3)nc12` here?
**A.** Its value is 75.7%.

**Q.** With `O=C(NCCc1ccccc1)C1CCCN(S(=O)(=O)c2cccc3cccnc23)C1` (stereo not shown) as the molecule, how does the “% Inhibition @ 10 uM” value read?
**A.** The value was -4.69%.

**Q.** `O=C(NC1CCCC1)c1ccc(Cl)c([N+](=O)[O-])c1` was tested. Which “% Inhibition @ 10 uM” value did it give?
**A.** The value was -4.91%.

**Q.** Which “% Inhibition @ 10 uM” value does the source give for `CCCCNC(=O)c1cnn2c(C(F)F)cc(-c3ccccc3)nc12` here?
**A.** Its value is 4.08%.

**Q.** With `O=[N+]([O-])c1ccc(CSc2ccc(Cl)cc2)cc1` as the molecule, how does the “% Inhibition @ 10 uM” value read?
**A.** Its value is 2.22%.

**Q.** `CCCn1c(=N)c(S(=O)(=O)c2ccc(C)cc2)cc2c(=O)n3ccccc3nc21` was tested. Which “% Inhibition @ 10 uM” value did it give?
**A.** The value was 3.99%.

**Q.** Which “% Inhibition @ 10 uM” value does the source give for `Cc1nc(SCC(N)=O)c(C#N)c(C)c1C` here?
**A.** The value was -0.239%.

**Q.** How did the “% Inhibition @ 10 uM” value turn out when `CSc1nc(N)c2c3c(sc2n1)CN(Cc1ccccc1)CC3` was run?
**A.** Its value is -1.66%.

**Q.** `CC12c3ccccc3C(c3ccccc31)C1C(=O)N(c3ccc(Cl)cc3)C(=O)C12` (stereo not shown) was tested. Which “% Inhibition @ 10 uM” value did it give?
**A.** The value was -1.59%.

**Q.** `N#Cc1cc2c(N)c(C(=O)c3ccc(Br)cc3)sc2nc1N` was tested. Which “% Inhibition @ 10 uM” value did it give?
**A.** Its value is 2.7%.

**Q.** `COC(=O)C1=NNC2C(=O)N(Cc3ccccc3)C(=O)C12` (stereo not shown) was tested. Which “% Inhibition @ 10 uM” value did it give?
**A.** Its value is -0.13%.

**Q.** How did the “% Inhibition @ 10 uM” value turn out when `CC1=CC2=NC(=O)/C(=C\c3cccn3CCCOc3ccc(C)cc3)C(=N)N2O1` was run?
**A.** The value was -1.43%.

**Q.** For `CCOc1ccc(/C=C(\NC(=O)c2ccc(C)cc2)C(=O)Nc2cccc(O)c2)cc1`, which “% Inhibition @ 10 uM” value is on record?
**A.** Its value is 4.67%.

**Q.** How did the “% Inhibition @ 10 uM” value turn out when `COc1ccc(Br)cc1CNC(=O)c1ccc2c(c1)ncn2C1CCCC1` was run?
**A.** Its value is 3.66%.

**Q.** `N#CC1=C(N)SC(N)=C(C#N)C1c1ccco1` was tested. Which “% Inhibition @ 10 uM” value did it give?
**A.** The value was 51.4%.

**Q.** `CCOC(=O)c1c(NC(=O)/C=C/C(=O)O)sc2c1CCN(Cc1ccccc1)C2` was tested. Which “% Inhibition @ 10 uM” value did it give?
**A.** The value was -1.92%.

**Q.** `Cc1nc2ccc(Cl)cc2c2c(N)c3ccccc3n12` was tested. Which “% Inhibition @ 10 uM” value did it give?
**A.** Its value is 66%.

**Q.** Which “% Inhibition @ 10 uM” value does the source give for `COc1ccc(-c2ccc(C(=O)N3CCOCC3)cc2)cc1` here?
**A.** Its value is 85.3%.

**Q.** How did the “% Inhibition @ 10 uM” value turn out when `CCOC(=O)N1CCN(C(=O)Cc2cn(C)c3ccccc23)CC1` was run?
**A.** The value was 85.9%.

**Q.** For `O=C1c2ccccc2C(=O)N1c1c(F)c(F)c(C(F)(F)F)c(F)c1F`, which “% Inhibition @ 10 uM” value is on record?
**A.** Its value is 1.8%.

**Q.** With `COc1ccccc1N1C(=O)CC(N2CCN(C)CC2)C1=O` (stereo not shown) as the molecule, how does the “% Inhibition @ 10 uM” value read?
**A.** The value was -6.08%.

**Q.** For `Cc1cc(-c2ccco2)c(C#N)c(S)n1`, which “% Inhibition @ 10 uM” value is on record?
**A.** The value was 51.7%.

**Q.** `Cc1ccc(CNc2nc3ccccc3c3nc(-c4ccncc4)nn23)cc1` was tested. Which “% Inhibition @ 10 uM” value did it give?
**A.** The value was 0.981%.

**Q.** `N=C(Cc1cccc2ccccc12)NOC(=O)c1cccs1` was tested. Which “% Inhibition @ 10 uM” value did it give?
**A.** Its value is 3.66%.

**Q.** For `Cn1c(S)nc2c(=O)oc3ccccc3c21`, which “% Inhibition @ 10 uM” value is on record?
**A.** The value was 56.8%.

**Q.** For `COc1ccc(-c2cc(-c3ccc(OC)cc3)c3c(N)c(C(N)=O)sc3n2)cc1`, which “% Inhibition @ 10 uM” value is on record?
**A.** The value was 19.8%.

**Q.** `Cc1cccc(Oc2nc3c(C)cccn3c(=O)c2/C=C(\C#N)C(=O)NCC2CCCO2)c1` (stereo not shown) was tested. Which “% Inhibition @ 10 uM” value did it give?
**A.** The value was -9.06%.

**Q.** `COc1ccc(C2=NN3C(C2)c2cc(OC)ccc2OC3(C)C)cc1` (stereo not shown) was tested. Which “% Inhibition @ 10 uM” value did it give?
**A.** The value was 43.8%.

**Q.** With `NC(=O)c1c(NC(=O)COc2ccc(Cl)cc2)sc2c1CCCCCC2` as the molecule, how does the “% Inhibition @ 10 uM” value read?
**A.** The value was -4.33%.
